Data reported in article PMC8384837, “Expanding the binding specificity for RNA recognition by a PUF domain”.

Target: PUM1 PUF domain R5-KRG (Homo sapiens, UniProt Q14671 828-1176, C1007K;Q1011G)
Assay: yeast three-hybrid, YBZ-1, SC-Leu-His + 0.5 mM 3-AT, 4 days
Conditions: tags: N-Gal4 AD-HA kept; label: inside an RPR1-promoter hybrid RNA with tandem MS2 sites; ssRNA
Summary of the method: (§1)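 Pumilio-1 PUF domain libraries, randomized (NNK) at the three base-contacting residues of each repeat, were co-expressed with matching RNA elements from a centromeric plasmid in strain YBZ-1 (LexA–MS2 coat fusion, HIS3 reporter). Transformants were plated on SC-Leu (input) and SC-Leu-His + 0.5 mM 3-AT (selection) for four days, and repeat regions were PCR-amplified and Illumina-sequenced. The interaction score is the log2 change in variant frequency from input to selection, with pseudocount 1 where absent.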

“GGCUAGAACUAGUGGAUCCCCCGGCGCCCGGCGGCUCGAGCCCGGGUAAGUGUUAAUAGUCUGCAUGCCGCCGGGCGCCAUGCCUGCAGGUCGACUCUAGAAAACAUG” was tested. Which binding signal did it give?
Its binding signal is 4.3 log2 enrichment (interaction score).

How did the binding signal turn out when “GGCUAGAACUAGUGGAUCCCCCGGCGCCCGGCGGCUCGAGCCCGGGUAAGUGUCAAUAGUCUGCAUGCCGCCGGGCGCCAUGCCUGCAGGUCGACUCUAGAAAACAUG” was run?
The binding signal was 3.68 log2 enrichment (interaction score).

“GGCUAGAACUAGUGGAUCCCCCGGCGCCCGGCGGCUCGAGCCCGGGUAAGUGUAAAUAGUCUGCAUGCCGCCGGGCGCCAUGCCUGCAGGUCGACUCUAGAAAACAUG” was tested. Which binding signal did it give?
Its binding signal is 1.97 log2 enrichment (interaction score).

Target: PUM1 PUF domain R4-DWC (Homo sapiens, UniProt Q14671 828-1176, N971D;H972W;Q975C)
Assay: as above
Conditions: tags: N-Gal4 AD-HA kept; label: inside an RPR1-promoter hybrid RNA with tandem MS2 sites; ssRNA
Summary of the method: as §1

For “GGCUAGAACUAGUGGAUCCCCCGGCGCCCGGCGGCUCGAGCCCGGGUAAGUGUACAUAGUCUGCAUGCCGCCGGGCGCCAUGCCUGCAGGUCGACUCUAGAAAACAUG”, which binding signal is on record?
Its binding signal is 2.72 log2 enrichment (interaction score).

“GGCUAGAACUAGUGGAUCCCCCGGCGCCCGGCGGCUCGAGCCCGGGUAAGUGUAAAUAGUCUGCAUGCCGCCGGGCGCCAUGCCUGCAGGUCGACUCUAGAAAACAUG” was tested. Which binding signal did it give?
Its binding signal is 2.81 log2 enrichment (interaction score).

For “GGCUAGAACUAGUGGAUCCCCCGGCGCCCGGCGGCUCGAGCCCGGGUAAGUGUAUAUAGUCUGCAUGCCGCCGGGCGCCAUGCCUGCAGGUCGACUCUAGAAAACAUG”, which binding signal is on record?
Its binding signal is 2.64 log2 enrichment (interaction score).

Target: PUM1 PUF domain R5-GKE (Homo sapiens, UniProt Q14671 828-1176, C1007G;R1008K;Q1011E)
Assay: as above
Conditions: tags: N-Gal4 AD-HA kept; label: inside an RPR1-promoter hybrid RNA with tandem MS2 sites; ssRNA
Summary of the method: as §1

With “GGCUAGAACUAGUGGAUCCCCCGGCGCCCGGCGGCUCGAGCCCGGGUAAGUGUGAAUAGUCUGCAUGCCGCCGGGCGCCAUGCCUGCAGGUCGACUCUAGAAAACAUG” as the sequence, how does the binding signal read?
Its binding signal is 4.81 log2 enrichment (interaction score).

For “GGCUAGAACUAGUGGAUCCCCCGGCGCCCGGCGGCUCGAGCCCGGGUAAGUGUUAAUAGUCUGCAUGCCGCCGGGCGCCAUGCCUGCAGGUCGACUCUAGAAAACAUG”, which binding signal is on record?
Its binding signal is 2.85 log2 enrichment (interaction score).

Which binding signal does the source give for “GGCUAGAACUAGUGGAUCCCCCGGCGCCCGGCGGCUCGAGCCCGGGUAAGUGUCAAUAGUCUGCAUGCCGCCGGGCGCCAUGCCUGCAGGUCGACUCUAGAAAACAUG” here?
The binding signal was 1.37 log2 enrichment (interaction score).

Target: PUM1 PUF domain R1-KLV (Homo sapiens, UniProt Q14671 828-1176, S863K;R864L;Q867V)
Assay: as above
Conditions: tags: N-Gal4 AD-HA kept; label: inside an RPR1-promoter hybrid RNA with tandem MS2 sites; ssRNA
Summary of the method: as §1

How did the binding signal turn out when “GGCUAGAACUAGUGGAUCCCCCGGCGCCCGGCGGCUCGAGCCCGGGUAAGUGUAAAUCGUCUGCAUGCCGCCGGGCGCCAUGCCUGCAGGUCGACUCUAGAAAACAUG” was run?
Its binding signal is 3.95 log2 enrichment (interaction score).

How did the binding signal turn out when “GGCUAGAACUAGUGGAUCCCCCGGCGCCCGGCGGCUCGAGCCCGGGUAAGUGUAAAUUGUCUGCAUGCCGCCGGGCGCCAUGCCUGCAGGUCGACUCUAGAAAACAUG” was run?
Its binding signal is 4.79 log2 enrichment (interaction score).

For “GGCUAGAACUAGUGGAUCCCCCGGCGCCCGGCGGCUCGAGCCCGGGUAAGUGUAAAUGGUCUGCAUGCCGCCGGGCGCCAUGCCUGCAGGUCGACUCUAGAAAACAUG”, which binding signal is on record?
Its binding signal is 3.18 log2 enrichment (interaction score).
